High-throughput results deposited in PubChem by several laboratories.
PfHsp40 rescue = rescue of yeast from PfHsp40 toxicity, primary screen, S. cerevisiae, ATP luminescence. S. cerevisiae expressing PfHsp40, growth rescue. growth rescue, % at 12.5 µM. 340,000 compounds, 0.68% hits. AID 504582, 2011; in the data active = growth rescue above about 28%, passing the limit was not always enough;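 also: yeast W303a lacking pdr1 and pdr3 grown in galactose medium; growth measured after three days at 30 °C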
PrP UTR inh = inhibition of PrP 5' UTR reporter expression. AID 488862, 2010. 340,000 compounds, 0.35% hits. inhibition, % (no concentration beside the values). cell-based PrP 5' UTR mRNA reporter, plate reader; in the data active = inhibition above about 52%; also: 0 = median of the neutral control wells
Sa ugtP lethal = growth inhibition of ugtP-null S. aureus, primary screen, RN4220 ugtP deletion, OD600; 16 h; 330,000 compounds, 0.54% hits; AID 1259309, 2017; growth inhibition, % (no concentration beside the values); in the data active = growth inhibition above about 68%;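 also: plate controls were untreated wells for no effect and antibiotic for full effect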
Sa RN4220 lethal = growth inhibition of S. aureus RN4220, primary screen, OD600; inhibition, % (no concentration beside the values); 16 h; 330,000 compounds, 0.33% hits; in the data active = inhibition above about 85%;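 also: plate controls were untreated cells for no effect and reference antibiotic for full effect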
TcdB inh = TcdB glycohydrolase inhibitors, primary screen, biochemical, single point, plate reader; AID 652162, 2013; 350,000 compounds, 0.24% hits; TcdB glycohydrolase enzymatic assay; Toxin B (Clostridioides difficile), P18177; inhibition, % at 9.99 µM; in the data active = inhibition above about 10%
Target sequence (P18177 whole entry, looked up): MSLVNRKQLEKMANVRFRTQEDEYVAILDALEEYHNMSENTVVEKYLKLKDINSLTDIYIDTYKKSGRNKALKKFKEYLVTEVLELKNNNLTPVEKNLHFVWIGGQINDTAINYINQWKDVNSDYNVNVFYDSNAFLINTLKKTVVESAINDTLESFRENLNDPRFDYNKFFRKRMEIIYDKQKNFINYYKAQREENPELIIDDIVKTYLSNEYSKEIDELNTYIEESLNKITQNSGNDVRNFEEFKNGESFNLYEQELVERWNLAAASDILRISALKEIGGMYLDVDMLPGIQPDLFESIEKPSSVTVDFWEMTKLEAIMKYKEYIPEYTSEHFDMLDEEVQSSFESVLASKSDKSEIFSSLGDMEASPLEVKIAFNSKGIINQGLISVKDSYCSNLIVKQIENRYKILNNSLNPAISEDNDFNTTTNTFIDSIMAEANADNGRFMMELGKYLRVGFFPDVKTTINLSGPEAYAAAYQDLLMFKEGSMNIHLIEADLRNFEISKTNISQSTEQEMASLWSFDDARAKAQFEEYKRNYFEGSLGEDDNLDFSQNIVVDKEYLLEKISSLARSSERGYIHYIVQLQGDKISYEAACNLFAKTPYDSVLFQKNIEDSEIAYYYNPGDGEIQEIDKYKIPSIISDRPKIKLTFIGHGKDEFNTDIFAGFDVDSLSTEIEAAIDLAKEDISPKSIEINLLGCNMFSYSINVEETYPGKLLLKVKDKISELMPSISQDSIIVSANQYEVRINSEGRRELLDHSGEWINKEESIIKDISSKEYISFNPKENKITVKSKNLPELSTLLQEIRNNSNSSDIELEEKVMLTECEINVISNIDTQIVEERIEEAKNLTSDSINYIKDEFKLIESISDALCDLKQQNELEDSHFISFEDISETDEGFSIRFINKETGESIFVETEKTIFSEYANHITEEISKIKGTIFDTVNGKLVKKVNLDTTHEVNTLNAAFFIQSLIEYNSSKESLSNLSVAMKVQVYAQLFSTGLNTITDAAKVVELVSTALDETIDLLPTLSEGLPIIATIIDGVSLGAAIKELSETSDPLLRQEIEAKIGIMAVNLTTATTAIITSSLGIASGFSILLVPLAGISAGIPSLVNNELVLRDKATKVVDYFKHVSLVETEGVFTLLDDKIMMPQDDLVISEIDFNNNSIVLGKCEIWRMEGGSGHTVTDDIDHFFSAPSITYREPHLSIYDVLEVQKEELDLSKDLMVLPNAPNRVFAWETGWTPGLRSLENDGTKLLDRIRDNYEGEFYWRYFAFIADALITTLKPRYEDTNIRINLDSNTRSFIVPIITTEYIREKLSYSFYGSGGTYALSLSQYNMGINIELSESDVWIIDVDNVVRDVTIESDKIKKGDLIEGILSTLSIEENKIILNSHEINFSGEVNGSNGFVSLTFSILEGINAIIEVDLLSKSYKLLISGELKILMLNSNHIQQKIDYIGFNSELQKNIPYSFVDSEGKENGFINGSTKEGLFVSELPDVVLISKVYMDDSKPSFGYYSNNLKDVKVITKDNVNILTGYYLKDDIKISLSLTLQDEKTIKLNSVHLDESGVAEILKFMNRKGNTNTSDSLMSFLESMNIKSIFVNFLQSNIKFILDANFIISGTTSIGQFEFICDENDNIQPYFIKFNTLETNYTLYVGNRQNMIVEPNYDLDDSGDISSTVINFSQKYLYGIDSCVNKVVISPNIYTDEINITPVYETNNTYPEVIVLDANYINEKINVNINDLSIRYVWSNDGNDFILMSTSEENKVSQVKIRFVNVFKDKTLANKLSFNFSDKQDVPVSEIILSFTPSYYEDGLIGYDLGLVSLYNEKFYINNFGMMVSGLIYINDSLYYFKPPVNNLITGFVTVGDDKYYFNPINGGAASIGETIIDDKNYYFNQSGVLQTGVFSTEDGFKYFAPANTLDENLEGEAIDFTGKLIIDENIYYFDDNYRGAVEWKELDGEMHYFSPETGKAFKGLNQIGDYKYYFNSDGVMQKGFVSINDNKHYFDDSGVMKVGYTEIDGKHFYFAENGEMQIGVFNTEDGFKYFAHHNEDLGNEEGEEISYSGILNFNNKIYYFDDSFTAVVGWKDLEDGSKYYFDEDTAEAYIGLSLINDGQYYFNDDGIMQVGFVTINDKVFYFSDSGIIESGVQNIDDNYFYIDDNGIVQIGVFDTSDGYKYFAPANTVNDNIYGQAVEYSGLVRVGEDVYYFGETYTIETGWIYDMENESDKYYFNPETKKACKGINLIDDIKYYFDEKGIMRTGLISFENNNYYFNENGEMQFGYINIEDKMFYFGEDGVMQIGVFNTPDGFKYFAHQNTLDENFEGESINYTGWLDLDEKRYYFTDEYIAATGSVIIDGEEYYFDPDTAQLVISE
Starred values were filed as active, the others as inactive; x = not tested or not shown. In the library only some 1.2% were active in any assay of this set; here they are far more common.

SMILES	PfHsp40 rescue	PrP UTR inh	Sa ugtP lethal	Sa RN4220 lethal	TcdB inh
COC(=O)C1=C(c2ccc(F)cc2OCc2ccccc2)CC2CCC1N2C(=O)NCCOc1ccccc1Cl (stereo not drawn)	x	x	8	-7	x
CCOc1cc(C=NNc2nc(N3CCCC3)nc(N3CCCC3)n2)ccc1O	x	x	8	5	x
CCCCC/C=C/C1=CC(=O)C[C@H](c2ccc(OC)cc2)C1	44*	-2	23	-4	1
COc1cc(Cc2cc(N)nc(N)n2)cc(OC)c1OC	1	-14	100*	98*	0
CNC(=O)c1ccc(NC(=O)/C=C/c2cccc(F)c2)cc1	114*	-32	-4	3	1
Cn1nc(-c2ccc(Cl)cc2)nc2c(=O)n(C)c(=O)nc1-2	x	-27	100*	100*	x
CCOC(=O)C1=NN(c2ccccc2)C(=O)/C1=C\c1ccc(N(C)C)cc1	81*	-5	-3	-6	x
C[C@H](CO)N1C[C@H](C)[C@H](CN(C)Cc2ccccc2)OCCCC[C@H](C)Oc2ccc(NS(=O)(=O)c3ccc(Cl)cc3)cc2C1=O	x	x	x	x	0
O=C1NC(=S)SC1=Cc1ccccc1Cl	3	-11	100*	98*	3
CC(OC(=O)c1oc2ccccc2c1CSC1CCCCC1)C(=O)NC(N)=O (stereo not drawn)	-1	-17	99*	-6	x
O=C(NCCN1CCCCC1)[C@@H]1[C@@H](CO)[C@@H]2Cn3c(cccc3=O)[C@@H]2N1Cc1ccccn1	x	x	x	x	0
Cc1cc([N+](=O)[O-])cc(/C=N/n2c(C)nc3ccccc3c2=O)c1O	192*	-47	x	x	2
CC[n+]1c(/C=C/C=C/c2ccc(N(C)C)cc2)sc2ccccc21	245*	5	82*	88*	10
CN(C)C(CO)c1nnc(C(CC(=O)O)NC(=O)C2CCNCC2)o1 (stereo not drawn)	x	x	-5	-1	x
C/C(=N\NC(=S)NCc1ccccc1)c1cccc(Br)c1	136*	-21	x	x	1
NC(CC(=O)NCCOc1ccccc1)=NO	x	x	-6	8	x
O=C(O)C[C@H]1C[C@H]2c3cc(NS(=O)(=O)c4ccccc4)ccc3O[C@H]2[C@H](CO)O1	x	x	x	x	-2
O=C(Nc1ccc2c(c1)OCO2)N[C@@H]1C=C[C@H](CC(=O)N2CCN(c3ccccc3)CC2)O[C@@H]1CO	x	x	x	x	-1
CCC(=O)N1CC(=O)N2[C@H](CO)[C@@H](c3ccc(-c4ccccc4C)cc3)[C@H]2C1	x	x	x	x	0
CC1OC(OC2C(Oc3cc(O)c4c(c3)OC(c3ccc(O)cc3)CC4=O)OC(CO)C(O)C2O)C(O)C(O)C1O (stereo not drawn)	x	x	-6	2	x
CN1C(=O)c2cc(NC(=O)Cc3cccs3)ccc2OC[C@H]2O[C@H](CC(=O)NCC3CCCCC3)CC[C@H]21	x	x	x	x	0
Clc1cccc(N/N=C(\Cc2nc3ccccc3[nH]2)c2ccccc2)c1	426*	-1	x	x	x
O=C(Nc1nc(NC(=O)c2ccco2)n(-c2ccccc2)n1)c1ccccc1	-1	19	76	92*	x
O=C(CC(Nc1ccccc1)C(=O)O)c1ccccc1 (stereo not drawn)	0	-139	4	6	x
COc1ccc(-c2c([C@H]3[C@@H]4C=CCC[C@@]4(C)C(=O)N3Cc3ccccc3)ccc3ccccc23)cc1OC	44*	-9	x	x	0
SMILES	PfHsp40 rescue	PrP UTR inh	Sa ugtP lethal	Sa RN4220 lethal	TcdB inh
Cc1ccc([C@@H]2CC=C(C(=O)O)[C@H](c3ccc(Br)cc3)N2S(=O)(=O)c2ccccc2C)cc1	318*	-12	24	23	-1
O=[N+]([O-])c1ccc(O)c(C2=NNC(c3ccccc3F)C2)c1 (stereo not drawn)	-1	x	94*	92*	0
O=[N+]([O-])c1cc(Cl)c(O)c2ncccc12	24	-17	98*	99*	-1
COc1ccc(S(=O)(=O)Nc2ccc3c(c2)C(=O)N([C@H](C)CO)C[C@H](C)[C@H](CN(C)S(=O)(=O)c2cn(C)cn2)OCCCC[C@H](C)O3)cc1	x	x	x	x	0
COC(=O)c1ccc(-c2noc(CN3CCCC(CNC(C)=O)C3)n2)cc1 (stereo not drawn)	-1	58*	3	5	-1
O=C(Nc1nnc(-c2ccc3c(c2)CCCC3)o1)c1ccc(Cl)cc1Cl	-2	-15	100*	99*	1
Cc1ccc(NC(=O)c2cccc(S(=O)(=O)N(C)C3CCCCC3)c2)nc1	50*	-25	-11	-2	-1
O=C(O)CC1c2cc(F)ccc2S(=O)(=O)N1C1CCCC1 (stereo not drawn)	x	x	-2	1	x
O=C(C[C@H]1CC[C@@H]2[C@H](COC[C@H](O)CN2C(=O)c2ccc(F)cc2)O1)NCCCN1CCOCC1	x	x	x	x	-2
CCn1cc(C(=O)O)c(=O)c2cc(F)c(N3CCN(S(=O)(=O)c4ccc5c(c4)OCCO5)CC3)cc21	-1	17	100*	100*	5
COc1ccc(C=NNc2nc(C)cc(-c3ccccc3)n2)cc1OC	x	x	3	9	x
COc1cc(/C=C/c2nc(-c3ccccc3O)n[nH]2)cc(OC)c1OC	42*	-61	-11	1	x
Clc1ccc(-c2nc3ccc(Cl)cn3c2Cc2ccccc2)cc1	x	x	x	x	13*
C/C(=N\Nc1cc(N2CCOCC2)ncn1)c1ccc(O)cc1	-1	-8	x	x	28*
COc1ccc(OCc2cc(C=NNC(=O)c3ccccc3)ccc2OC)cc1	x	x	10	-2	x
COC(=O)[C@@H]1[C@@H](CO)[C@@H]2Cn3c(ccc(-c4ccccc4F)c3=O)[C@@H]2N1CC1CCCC1	x	x	x	x	0
O=C(NN=Cc1ccc(-c2ccc(Cl)c(C(=O)O)c2)o1)c1cc2c(ccc3ccccc32)o1	x	x	5	8	x
NS(=O)(=O)c1ccc(NC(=S)NCc2ccc3c(c2)OCO3)cc1	-1	-15	2	8	12*
Cc1ccc(S(=O)(=O)Oc2ccccc2/C=C2\SC(=O)NC2=O)cc1	-2	-2	43	53	11*
O=C(c1ccc2c3c(cccc13)CC2)C1CCCN(Cc2ccccn2)C1 (stereo not drawn)	1	-13	1	4	1
O=C(NN=Cc1cc([N+](=O)[O-])ccc1O)C1CCCCC1	x	x	86*	95*	x
O=C(c1ccncc1)N1CC2(C1)[C@@H](c1ccccc1)[C@@H](CO)N2C(=O)c1ccncc1	x	x	x	x	0
COCCNC(=O)c1cc2c(c(-c3cccc(C#CCN(C)C)c3)n1)[C@H](CCO)N(S(=O)C(C)(C)C)C2 (stereo partly drawn)	x	x	x	x	10*
O=C(NCc1ccccc1)[C@@H]1[C@@H](CO)[C@@H]2Cn3c(cccc3=O)[C@H]1N2C(=O)c1cnccn1	x	x	x	x	-16
Cn1c2ccccc2c2nnc(SCc3nnc(-c4ccccc4)o3)nc21	x	x	5	3	x
CN(C)c1nc(NCc2ccccc2)nc(NN=Cc2ccc(Cl)cc2Cl)n1	x	x	-9	-5	x
C[C@H](CO)N1C[C@H](C)[C@H](CN(C)C(=O)c2ccccc2F)Oc2ncc(-c3ccc(F)cc3)cc2C1=O	x	x	x	x	1
O=S(=O)(Nc1cccnc1)c1cccc(C(F)(F)F)c1	-1	-17	6	3	x
C[C@H](CO)N1C[C@H](C)[C@@H](CN(C)S(=O)(=O)c2ccccc2)OCCCC[C@H](C)Oc2ccc(NC(=O)c3ccccc3)cc2C1=O	x	x	x	x	0
